esBAF inh: Bmi1 luciferase reporter increase in mESCs, primary screen, esBAF inhibitor project, mouse ES cells, Bmi1 luciferase knock-in, single point; 350,000 tested, 2% active; 24 h; 100% = twice the neutral-well signal; reporter increase, % at 12.5 µM; in the data active means activation above about 40%;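 further: a rise in the Bmi1 reporter signal indicates esBAF inhibition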
hgDAF12 agonist: H. glycines DAF-12 receptor agonists, primary screen, cell-based, luminescence, HEK293, GAL4 fusion, UAS-luciferase; 370,000 tested, 1.8% active; activation, % at 6.8 µM; AID 687014, 2013; HEK293 GAL4-hgDAF12 UAS-luciferase reporter, agonist luminescence; normalized to butyrate control; Nuclear hormone receptor DAF-12 (Heterodera glycines), GAL4 fusion;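 active means activation above a cutoff set at the mean of all screened compounds plus 3 SD, cut at about 10% in these data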
ssDAF-12 act: S. stercoralis DAF-12 nuclear receptor activators, primary screen, cell-based, luminescence, HEK293, GRIP1 co-expression, lit1-tk-luc. Nuclear hormone receptor DAF-12 (Strongyloides stercoralis). HEK293 ssDAF-12/GRIP1 lit1-tk-luc reporter; % of 3 µM dafachronic acid response. activation, % at 6.8 µM. 370,000 tested, 1% active. AID 652126, 2013;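 active means activation above the mean over all tested compounds plus 3 SD, cut at about 0.9% in these data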
hcDAF-12 act: H. contortus DAF-12 nuclear receptor activators, primary screen, cell-based, luminescence, HEK293, lit1-tk-luc reporter; HEK293 hcDAF-12 lit1-tk-luc reporter; 0% DMSO, 100% Δ7-dafachronic acid; 370,000 tested, 1.4% active; AID 652067, 2013; activation, % at 6.8 µM;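 active means activation above the mean of all tested compounds plus 3 SD, cut at about 5.5% in these data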
DAX1 inh: DAX1 (NR0B1) inhibitors on StAR promoter, primary screen, cell-based, luminescence, SF-1 (NR5A1), full-length DAX-1; AID 652010, 2013; HEK293T StAR-luciferase reporter, SF-1/DAX-1 repression relief; 370,000 tested, 1.1% active; inhibition, % at 6.8 µM;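 active means inhibition above the mean over all tested compounds plus 3 SD, cut at about 3.6% in these data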;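 further: higher inhibition means more luminescence from relief of DAX-1 repression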
Wnt bcat act: Wnt/beta-catenin pathway activators, primary screen, cell-based, plate reader, single point | activation, % at 9.35 µM | Wnt/beta-catenin reporter cell assay, activator | 300,000 tested, 1.2% active; in the data active means activation above about 30%, passing the limit was not always enough
LXRb hcDAF ctr: LXR agonists, Gal4 luciferase reporter, confirmation, counter-screen for hcDAF-12 agonist project, cell-based, luminescence, HEK293, H. contortus campaign | shares compounds with hcDAF-12 act | HEK293 Gal4-LXR tk-luc reporter, 24 h; normalized: DMSO 0%, positive control 100% | activation, % at 6.8 µM | 3,400 tested, under 10 active;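 active means mean percent activation of the reporter above a cutoff set as the average over tested compounds plus their standard deviation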
Target sequence (P55055 whole entry, looked up, the tested form may be a part): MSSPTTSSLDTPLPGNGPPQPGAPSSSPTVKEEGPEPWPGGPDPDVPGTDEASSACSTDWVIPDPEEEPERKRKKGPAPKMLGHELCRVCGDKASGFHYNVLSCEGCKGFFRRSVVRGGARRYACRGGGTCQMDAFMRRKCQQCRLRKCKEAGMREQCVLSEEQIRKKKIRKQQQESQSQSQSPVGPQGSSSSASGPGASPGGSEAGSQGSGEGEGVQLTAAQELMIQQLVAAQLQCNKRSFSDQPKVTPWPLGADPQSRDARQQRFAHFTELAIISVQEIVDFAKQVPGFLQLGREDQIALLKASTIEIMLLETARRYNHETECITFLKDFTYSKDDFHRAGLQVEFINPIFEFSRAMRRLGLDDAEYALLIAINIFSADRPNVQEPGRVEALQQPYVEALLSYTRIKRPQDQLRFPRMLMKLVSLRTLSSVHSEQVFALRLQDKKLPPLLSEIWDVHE
hcDAF12 ag: H. contortus DAF-12 receptor agonists, confirmation, cell-based, luminescence, HEK293, lit1-tk-luc, triplicate; shares compounds with hcDAF-12 act; HEK293 hcDAF-12 lit1-tk-luc reporter; % of Δ7-dafachronic acid response; activation, % at 6.8 µM; 3,400 tested, 61% active; AID 743032, 2013;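 active means mean activation across triplicate tests above the threshold derived from the earlier primary screen, cut at about 5.5% in these data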
Hits are given with their value. Hits are enriched below; roughly 4.2% of the tested compounds scored in any of these assays.

For O=C(NC(=S)Nc1cc([N+](=O)[O-])ccc1O)C1CC1 the results were esBAF inh inactive, hgDAF12 agonist inactive, ssDAF-12 act inactive, hcDAF-12 act 9.6, DAX1 inh inactive, Wnt bcat act inactive, LXRb hcDAF ctr inactive and hcDAF12 ag inactive.
`C[C@@H]1CN([C@H](C)CO)C(=O)c2cc(NC(=O)Nc3ccc4c(c3)OCO4)ccc2O[C@@H](C)CCCCO[C@H]1CN(C)Cc1ccc(Cl)c(Cl)c1` gave esBAF inh inactive.
`CN(C)c1ccc(/C=N/Nc2nc3ccccc3o2)cc1` gave esBAF inh inactive, hgDAF12 agonist inactive, ssDAF-12 act inactive, hcDAF-12 act 7.7, DAX1 inh inactive, Wnt bcat act inactive, LXRb hcDAF ctr inactive and hcDAF12 ag inactive.
`Nc1nc2c(-c3ccc(Br)cc3)nnn2c2ccccc12` gave esBAF inh inactive, hgDAF12 agonist 11, ssDAF-12 act 1.0, hcDAF-12 act 7.7, DAX1 inh inactive, Wnt bcat act 43, LXRb hcDAF ctr inactive and hcDAF12 ag 22.
For Cc1ccccc1-c1cnc2c(c1)C(=O)N([C@@H](C)CO)C[C@H](C)[C@H](CN(C)C(=O)c1ccccc1)O2 the results were esBAF inh inactive.
S=C(NCCc1ccc(Cl)cc1)NC1CCCC1 was read as hgDAF12 agonist inactive, ssDAF-12 act inactive, hcDAF-12 act inactive, DAX1 inh inactive and Wnt bcat act inactive.
COc1ccccc1Cc1c(-c2ccc(F)cc2)nc2cc(C)c(Br)c(C)n12 was read as hgDAF12 agonist inactive, ssDAF-12 act 1.1, hcDAF-12 act 8.6, DAX1 inh inactive, Wnt bcat act inactive, LXRb hcDAF ctr inactive and hcDAF12 ag 6.7.
For Nc1nc(Cl)nc2ccc(Br)cc12 the results were hgDAF12 agonist inactive, ssDAF-12 act inactive, hcDAF-12 act inactive and DAX1 inh inactive.
CC(=O)c1sc(NC(=O)c2oc3ccc(F)cc3c2C)nc1C was read as esBAF inh 50, hgDAF12 agonist inactive, ssDAF-12 act inactive, hcDAF-12 act 6.9, DAX1 inh inactive, Wnt bcat act 39, LXRb hcDAF ctr inactive and hcDAF12 ag inactive.
For COc1ccc(OC)c(C2C(C#N)=C(N)N(N(C)C)C3=C2C(=O)CC(C)(C)C3)c1 (stereo not given) the results were hgDAF12 agonist inactive, ssDAF-12 act inactive, hcDAF-12 act inactive, DAX1 inh inactive and Wnt bcat act inactive.
O=[N+]([O-])c1ccc(Nc2ccc(Cl)cc2)nc1 was read as hgDAF12 agonist inactive, ssDAF-12 act inactive, hcDAF-12 act inactive, DAX1 inh inactive and Wnt bcat act inactive.
COc1ccccc1NS(=O)(=O)c1ccc(C(=O)NCC(c2ccccc2OC)N2CCCC2)cc1 (stereo not given) was read as esBAF inh inactive, hgDAF12 agonist inactive, ssDAF-12 act inactive, hcDAF-12 act inactive, DAX1 inh inactive and Wnt bcat act inactive.
O=C(Nc1ccc(OC(F)F)c(Cl)c1)c1cccc(OC(F)F)c1 was read as esBAF inh inactive.
Screening N#Cc1ccc(Cl)cc1NC(=O)COC(=O)[C@H](CCC(N)=O)NC(=O)c1ccc(F)cc1 returned hgDAF12 agonist inactive, ssDAF-12 act inactive, hcDAF-12 act 9.4, DAX1 inh inactive, LXRb hcDAF ctr inactive and hcDAF12 ag inactive.

Bioassay records from PubChem.
